Laboratory results published in PubChem BioAssay AID1508633 (National Center for Advancing Translational Sciences (NCATS), 2021).
Results filed as inconclusive are left out. Active and inactive are the calls of the source. Calls follow the shape of the dose curve; as a rule, active = well fitted inhibition curve with a large enough effect; inconclusive = small, poorly fitted or top-dose-only effect; inactive = no such curve, though single readings can be large or run the other way.

System: zebrafish ABCB5 (Abcb5) multidrug transporter
Assay: qHTS for characterization and localization of zebrafish homologs of the human ABCB1 multidrug transporter: ABCB5 transfected cells
Conditions: CellTiter-Glo luminescence viability, 72 h
Description: The zebrafish has emerged as a potential model to study the blood-brain barrier (BBB) given its similarities with mammalian systems. However, little information has been available with regard to homologous ATP-binding cassette transporters expressed at the zebrafish BBB. Two transporters that are highly expressed at the human BBB are P-glycoprotein (P-gp, encoded by the ABCB1 gene) and ABCG2 (encoded by the ABCG2 gene). In this study, we focus on characterization of P-gp homologs in the zebrafish, which has two genes that are homologous to human ABCB1 - abcb4 and abcb5. We generated stably-transfected cell lines to determine their substrate specificities. […] Zebrafish abcb4 also colocalized with claudin 5 expression in brain endothelial cells.
A high-throughput screen was performed as previously described on empty vector transfected cells, P-gp-overexpressing MDR-19 cells and cells transfected with full-length zebrafish abcb4 (ZF Abcb4) or abcb5 (ZF Abcb5). Briefly, cells were plated into 1536-well plates at a density of 500 cells/well in 5 uL media. […] CellTiter-Glo reagent (Promega) was dispensed into the wells, incubated for 5 min and luminescence was read on a ViewLux instrument (Perkin-Elmer). […]

Compound: C=CCON=C(C[C@H]1O[C@@H]2O[C@]3(C)CC[C@@H]4[C@H](C)CC[C@@H]([C@H]1C)[C@@]24OO3)[C@H]1O[C@@H]2O[C@]3(C)CC[C@H]4[C@H](C)CC[C@@H]([C@@H]1C)[C@@]24OO3
- Potency: 0.526 µM (active)

Compound: C[C@@H]1[C@@H](CC(C[C@H]2O[C@@H]3O[C@]4(C)CC[C@@H]5[C@H](C)CC[C@@H]([C@H]2C)[C@@]35OO4)C[S+](=O)([O-])c2ccc(COC(=O)N(C)C)cc2)O[C@@H]2O[C@]3(C)CC[C@H]4[C@H](C)CC[C@@H]1[C@@]24OO3 (some centres not stated)
- Potency: 0.59 µM (active)
